# PubChem BioAssay AID1347044 (National Center for Advancing Translational Sciences (NCATS), 2019)
# Screen size: about 1,400 compounds; about 1,100 (79%) were called active. Inconclusive results (about 20%) are left out. Calls come from the whole dose curve. The set was probably picked from earlier hits. These entries were drawn from the full list.
# Target: Atrial natriuretic peptide receptor 1 (Homo sapiens) (UniProt P16066)
# Test: Natriuretic polypeptide receptor (hNpr1) antagonism - Confirmation; note: nearly all actives have a fitted effect of over 70% in size
# Settings: HEK293 hNpr1 cGMP GloSensor luminescence, ANP-stimulated
# Method: In order to identify small molecular compounds that inhibit the hNpr1 receptor we developed a high-throughput assay to measure inhibition of the guanylate cyclase activity of the receptor. cGMP production was measured using a circular permutated Firefly luciferase (FLuc) enzyme functionally linked to the cGMP binding domain of human phosphodiesterase 5 (GloSensor technology pGS-40F, (Fan, F. et al. 2008). The cGMP-sensor was expressed in human embryonic kidney 293 (HEK-293) cells and FLuc activity was measured after stimulation with hNrp agonist peptide. hNrp agonists activates the receptor's associated guanylyl cyclase (GC) domain producing cGMP which then binds to the GloSensor resulting in FLuc activation, the enzymatic activity of which can be measured as bioluminescence with addition of luciferin substrate. A cytotoxicity counter-screen using the HEK-hNpr1-cGMP-sensor cells was also performed on the follow-up compounds. F. Fan, B. F. Binkowski, B. L. Butler, P. F. Stecha, M. K. Lewis, K. V. Wood, Novel genetically encoded biosensors using firefly luciferase. ACS Chem Biol 3, 346-351 (2008).
# PROTOCOL TABLES (as described by Inglese J, Shamu CE and Guy RK. 2007) SEQUENCE No. (e.g., 1, 2, 3, etc.); PARAMETER (e.g., Cells, Incubation, Reagent, etc.); VALUE and DESCRIPTION. GLOSENSOR PROTOCOL 1. Cells. Seed 1500 HEK293 cGMP-sensor cells expressing hNpr1 per well in 4uL into Greiner 1536-well white/solid bottom high base, tissue culture-treated plates. 2. Incubation. Incubate plated cells at 37C in 5% CO2, 95% RH overnight. 3. Reagent. Add 1uL per well GloSensor reagent from Promega (2% final concentration) or CO2 independent media vehicle control to respective columns of Greiner 1536-well plates. 4. Incubation. Incubate plated cells at room temperature for 2 h, protect from light. 5. Compounds. Library compounds and A-71915 control added at 23 nL per well, transferred by Pin Tool. 6. Incubation. Incubate plated cells for 30 min. at room temperature, protect from light. 7. Detector. GloSensor baseline pre-read luminescence measured using CCD-based camera (Viewlux). 8. Compound. Add 1uL of hNppA peptide to 0.1 nM final concentration to stimulate hNpr1 or CO2 independent media as vehicle control. 9. Incubation. Incubate treated cells at room temperature for 20 min., protect from light. 10. Detector. GloSensor post-hNppA luminescence measured using CCD-based camera (Viewlux). NOTES (numbers refer to Sequence numbers above) 1. HEK293 cells expressing hNpr1 and GIP/pGS-40F grown to 85-95% confluence (48-72 h) in T175 culture flasks (CO2 independent media supplemented with 10% FBS, 1% Pen/Strep antibiotics and 1 ug/mL puromycin). Trypsinize and harvest cells from T175 culture flasks and filter through 40 um cell strainer. Cells counted with Invitrogen Countess (30,000,000 - 50,000,000 cells/flask). Cells diluted to a final concentration of 375 cells/uL in CO2 independent media and a Millipore multidrop used to dispense 1500 cells per well (4uL/well) into 13 1536-well Greiner White/Solid bottom, high base tissue-culture treated (TC) plates and one Aurora 1536-well Black/Clear bottom, low base, TC plate (for visual inspection of cell health throughout the duration of the assay). 2. Cells incubated overnight at ambient temperature, 24 h. at 37C in 95% RH incubator protected from light, covered with metal lid with gas-exchange holes. 3. […]
# Potency is the fitted concentration of half-maximal effect.
# Sequence of Atrial natriuretic peptide receptor 1 (Homo sapiens) (P16066 whole entry, looked up): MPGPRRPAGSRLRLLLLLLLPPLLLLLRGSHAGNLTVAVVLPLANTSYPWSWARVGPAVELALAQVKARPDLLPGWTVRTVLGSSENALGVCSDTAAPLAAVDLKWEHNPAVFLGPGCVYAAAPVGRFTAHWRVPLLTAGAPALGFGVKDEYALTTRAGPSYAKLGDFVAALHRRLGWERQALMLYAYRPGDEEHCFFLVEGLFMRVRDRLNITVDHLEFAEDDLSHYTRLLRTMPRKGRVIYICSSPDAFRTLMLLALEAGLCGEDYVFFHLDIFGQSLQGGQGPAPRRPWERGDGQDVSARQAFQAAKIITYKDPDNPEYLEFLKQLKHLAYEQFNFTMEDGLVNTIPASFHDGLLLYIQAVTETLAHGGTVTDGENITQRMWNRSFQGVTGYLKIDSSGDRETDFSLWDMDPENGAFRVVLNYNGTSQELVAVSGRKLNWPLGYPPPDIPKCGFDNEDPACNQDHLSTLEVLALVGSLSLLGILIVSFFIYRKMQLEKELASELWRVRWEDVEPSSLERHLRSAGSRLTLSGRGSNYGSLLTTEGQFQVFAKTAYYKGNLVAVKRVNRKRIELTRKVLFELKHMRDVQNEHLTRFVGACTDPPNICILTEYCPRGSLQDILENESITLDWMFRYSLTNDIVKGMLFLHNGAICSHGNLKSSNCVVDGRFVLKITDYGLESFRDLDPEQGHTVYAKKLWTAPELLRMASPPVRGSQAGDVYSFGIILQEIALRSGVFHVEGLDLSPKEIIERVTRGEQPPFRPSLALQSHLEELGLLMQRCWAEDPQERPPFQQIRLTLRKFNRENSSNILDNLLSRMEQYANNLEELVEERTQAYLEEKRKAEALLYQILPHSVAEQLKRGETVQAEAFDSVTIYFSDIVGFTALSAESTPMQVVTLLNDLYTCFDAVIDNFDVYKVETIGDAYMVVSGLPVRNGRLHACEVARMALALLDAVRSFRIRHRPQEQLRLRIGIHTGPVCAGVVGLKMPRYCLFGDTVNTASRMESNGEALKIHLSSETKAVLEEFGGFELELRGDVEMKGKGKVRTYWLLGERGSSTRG
row,SMILES,Potency
1,COc1cc2c(cc1Oc1cccc(N(C)C)c1)NC(=O)C21CCN(Cc2ccccn2)CC1,21.7 µM (active)
2,COc1cc2c(cc1OCc1ccncc1)NC(=O)C21CCN(c2ncc(F)cn2)CC1,39.6 µM (active)
3,CCC(CC)c1cc([C@H]2CN3CC[C@H]2C[C@@H]3CNC(=O)NCc2ccccc2)nc(-c2ccncc2)n1,19.3 µM (active)
4,COc1cc2c(cc1Oc1cccc(N(C)C)c1)NC(=O)C21CCN(CCC(C)C)CC1,35.3 µM (active)
5,COc1cc2c(cc1Oc1cccc(N(C)C)c1)NC(=O)C21CCN(c2cnccn2)CC1,21.7 µM (active)
